In ChEMBL document CHEMBL1157539, “Thousands of chemical starting points for antimalarial lead identification” (Nature, 2010) one finds Inhibition data, which are given here for 37 compounds.

This assay has as its system HepG2. Kind of assay: GSK_TCMDC: Percent inhibition of human HepG2 cell line. Test compounds present at 10uM. The class given is functional.
Compound `O=C(O)C(F)(F)F.c1ccc(CN2CCC(NCc3ccc(-c4ccc(CNC5CCCC5)cc4)cc3)CC2)cc1` came in with an Inhibition of 24%.
Then `Nc1ncc(-c2ccccc2)cc1/C=C/c1cccnc1`, with 33%; and `O=C(/C=C/c1ccc(Cl)c(Cl)c1)NCCCCCN1CCC(NS(=O)(=O)c2cc(Cl)cc(Cl)c2)CC1`, with 7%; and `COc1ccc(C(=O)N2CCN(c3ccc([N+](=O)[O-])c(NC4CC4)c3)CC2)cc1Br`, with 6%.
The value for `CC(CN1CCN(C)CC1)C(=O)Nc1ccc(-c2ccc(-c3nc4cc(F)ccc4[nH]3)cc2)cc1` (configuration not stated) was 19%; that for `Br.Cc1ccc(OCCCON2C(=N)N=C(N)NC2(C)C)cc1C` was 57%; that for `C=CCOc1ccc2ccccc2c1CNCCCCCCNCc1c(OCC=C)ccc2ccccc12.CS(=O)(=O)O` was 99%.
The value for `Nc1ncc(-c2ccc(NC(=O)Nc3cc(C(F)(F)F)ccc3F)cc2)c(N)n1.O=C(O)C(F)(F)F` was 96%; that for `Cl.NC1CCN(Cc2cccc(-c3ccc(-c4nc5cc(C(F)(F)F)ccc5[nH]4)cc3)c2)C1` (configuration not stated) was 21%; that for `O=C(NC1CC1)c1ccc(Nc2nccc(-c3c(-c4cccc(NC(=O)c5c(F)cccc5F)c4)nn4ccccc34)n2)cc1` was 84%.
Regarding `CC(C)CCN1CCC(Oc2ccc(NC(=O)c3cccs3)cc2Cl)C1.O=C(O)C(F)(F)F` (configuration not stated), the Inhibition was 17%.
In turn, `Cn1nc(-c2ccc(CNC3CCc4ccccc43)cc2)c2cnc(NCCCN3CCCC3)nc21` (configuration not stated) came in with an Inhibition of 27%.
The value for `Cl.N#Cc1ccc2c(c1)CCN(CCC1CCC(Nc3ncnc4ccccc34)CC1)C2` (configuration not stated) was 65%.
Then `CC(CN1CCN(C)CC1)C(=O)Nc1cccc(-c2ccc(-c3nc4ccccc4[nH]3)s2)c1` (configuration not stated), with 2%.
In turn, `CC(=O)N(C)c1ccc(C(=O)Nc2cccc(-c3cccc(-c4nc5cccc(C)c5[nH]4)c3)c2)cc1` returned an Inhibition of 11%.
Then `O=C(O)C(F)(F)F.O=[N+]([O-])c1cccc(CNCC2CCN(CC3CCCCC3)CC2)c1`, with 11%; and `CS(=O)(=O)CCNCc1nc(-c2ccc3c(=O)[nH]cnc3c2)cs1`, with 81%; and `Cc1[nH]c(C)c(-c2ccc(Oc3cccc(Cl)c3)cc2)c(=O)c1Cl`, with 40%.
The value for `CC(C)(CNC(=O)[C@H]1CCCN1)c1nc(-c2ccc(Cl)c(O)c2)c(-c2ccncc2)[nH]1.Cl` was 0%; that for `CS(=O)(=O)N(c1ccccc1)c1cc(C(=O)N[C@@H](Cc2ccccc2)[C@H](O)CNC2CC2)cc(N2CCCC2=O)c1` was 1%; that for `C=CCOC(=O)N1CCC(CNCc2cccc(-c3cccc(-c4nc5cccc(C)c5[nH]4)c3)c2)C1.O=C(O)C(F)(F)F` (configuration not stated) was 22%.
Turning to `O=C1OC2(CCN(C(=O)c3ccc(-n4cnnn4)cc3)CC2)CN1Cc1ccc(Cl)c(Cl)c1`, the Inhibition was found to be 11%.
The value for `CC(=O)Nc1ccc(C(=O)Nc2cccc(-c3cccc(-c4nc5cccc(C)c5[nH]4)c3)c2)cn1` was 16%.
Compound `CN(C(=O)Nc1ccc(F)cc1)C1CCN(CCCCCNC(=O)/C=C/c2ccc(Cl)c(Cl)c2)CC1` returned an Inhibition of 38%.
The value for `O=c1cc(NCCCCNCc2cccc(Cl)c2)[nH]c2ccccc12` was 2%; that for `Cc1cc(OCC2CCN(c3ncc(C(=O)Nc4ccccc4)cc3Cl)CC2)ccc1F` was 27%; that for `Cc1cc(N/N=C/c2ccccc2[N+](=O)[O-])c2ccccc2n1` was 10%.
Then `Cc1ccoc1C(=O)Nc1cccc(-c2cccc(-c3nc4ccccc4[nH]3)c2)c1`, with 43%; and `Cc1ccc(C)c(Sc2ccc(NC(=O)CN3CCN(C(=O)c4ccco4)CC3)cc2)c1`, with 28%.
Compound `COc1c(C2CCN(CCCCNC(=O)c3noc(-c4ccc(C#N)cc4)n3)CC2)ccc2c1CCCC2` showed an Inhibition of 32%.
The value for `O=[N+]([O-])c1ccc2c(-c3ccccc3)c(-c3ccccc3)n(O)c2c1` was 8%; that for `COc1ccc(NC(=O)c2c(NC(=O)c3cccs3)sc3c2CCCC3)cc1` was 4%.
`Br.CN(CCON1C(=N)N=C(N)NC1(C)C)c1ccccc1` had an Inhibition of 64%.
Then `COc1ccc(CN2CCC(CNC(C)c3cccc4ccccc34)CC2)cc1.O=C(O)C(F)(F)F` (configuration not stated), with 58%; and `CCNc1cc(C(=O)N[C@@H](Cc2ccoc2)[C@H](O)CNC(C)CCCC(C)C)cc(N2CCCCS2(=O)=O)c1.Cl` (some centres not stated), with 0%; and `CN1N=C2c3ccccc3CCC2C1c1ccc(C#N)cc1` (configuration not stated), with 0%.
The value for `Clc1cccc(Cl)c1CCNCC1CCN(CC2CCCCC2)CC1.O=C(O)C(F)(F)F` was 39%.

Broadly, the Inhibition is the share of the control response that was lost under treatment. High values mean a strong effect, low ones a weak effect.
